The test system of assay [1] is S. cerevisiae SK1 pCDA2-eGFP (USY613), sporulating. The assay can be described thus: CDA2-GFP sporulation assay sensitivity score (z-score vs DMSO controls); higher = stronger inhibition of sporulation, active = hit call of the paper.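 Also: active if sensitivity score above 5.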
Assay [2] deals with S. cerevisiae AD1-9 (efflux-pump deficient), vegetative growth in YPD. The assay can be described thus: growth sensitivity score (doubling time z-score vs DMSO controls); higher = slower growth, strongly negative scores also mark growth inhibition (complete suppression), active = hit call of the paper. In a few lines: (§1)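 Saccharomyces cerevisiae strains BY4741 and AD1-9 were seeded in rich medium in microtiter plates at an OD600 of 0.065. Compounds were added at a 1:100 dilution of DMSO stock. Optical density was read every 15 min for 24 hours on a Tecan GENios reader. Average doubling time was the time taken to reach a set generation point divided by generation number, and the growth sensitivity score was (compound mean − DMSO-control mean)/DMSO-control SD, using eight DMSO controls per experiment.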

Assay [3] has as its system S. cerevisiae BY4741 (wild-type), vegetative growth in YPD. Described as above. In a few lines: as §1
Setting [4] is: stock concentration (mM, diluted 1:100): 10.
Setting [5] is: stock concentration (mM, diluted 1:100): 19.9.
Setting [6] is: stock concentration (mM, diluted 1:100): 10.1.
The mark [7] stands for this setting: stock concentration (mM, diluted 1:100): 8.7.
[8] abbreviates: stock concentration (mM, diluted 1:100): 8.9.
[9] abbreviates: stock concentration (mM, diluted 1:100): 7.6.

The values that follow come from the supplement of paper PMC3414501.

Counter-ions that a name gives are not always drawn.

As for `COc1ccc(CCN)cc1OC` [Homoveratrylamine], in assay [1] (setting [4]), the “CDA2-GFP sporulation assay sensitivity score” value was -0.12 (inactive). The growth sensitivity score in assay [2] (setting [4]) is -1.46 (inactive); in assay [3] (setting [4]), -1.07 (inactive).
With `Cc1ccc(-c2nc3ccc(C)cn3c2CC(=O)N(C)C)cc1` [Zolpidem tartrate], the “CDA2-GFP sporulation assay sensitivity score” value in assay [1] (setting [5]) is 1.79 (inactive). Also, the growth sensitivity score was -1.48 (inactive) in assay [2] (setting [5]) and -0.6 (inactive) in assay [3] (setting [5]).
On to `C[C@]12CC[C@H]3[C@@H](CCC4=CC(=O)CC[C@@H]43)[C@@H]1CC[C@@H]2O` [19-Nortestosterone], for which the “CDA2-GFP sporulation assay sensitivity score” value in assay [1] (setting [4]) is 1.91 (inactive). The growth sensitivity score in assay [2] (setting [4]) is 5.3 (active); in assay [3] (setting [4]), 2.24 (active).
In the case of `CC(O)(CS(=O)(=O)c1ccc(F)cc1)C(=O)Nc1ccc(C#N)c(C(F)(F)F)c1` (configuration not stated) [Bicalutamide], the “CDA2-GFP sporulation assay sensitivity score” value in assay [1] (setting [4]) was 0.41 (inactive). Moreover, the growth sensitivity score in assay [3] (setting [4]) is 0.66 (inactive).
With `NC(=O)OCCCc1ccccc1` [Phenprobamate], the “CDA2-GFP sporulation assay sensitivity score” value in assay [1] (setting [6]) is -0.41 (inactive). Moreover, the growth sensitivity score in assay [2] (setting [6]) was -0.54 (inactive); in assay [3] (setting [6]) it was 0.48 (inactive).
As for `FC(F)(F)c1cccc(N2CCNCC2)c1`, the “CDA2-GFP sporulation assay sensitivity score” value in assay [1] (setting [4]) was 0.69 (inactive). In addition, the values for the growth sensitivity score in assay [2] (setting [4]) and in assay [3] (setting [4]) were 2.22 (active) and 1.25 (inactive), respectively.
As to `C[N+]1(CCC(C(N)=O)(c2ccccc2)c2ccccc2)CCCCC1` [Fenpiverinium bromide], in assay [1] (setting [6]), the “CDA2-GFP sporulation assay sensitivity score” value is 0.3 (inactive). In addition, the growth sensitivity score in assay [2] (setting [6]) was -1.25 (inactive); in assay [3] (setting [6]), -1.06 (inactive).
With `CN=C1CN(O)C(c2ccccc2)=c2cc(Cl)ccc2=N1` [Chlordiazepoxide], the “CDA2-GFP sporulation assay sensitivity score” value in assay [1] (setting [4]) was 1.73 (inactive). Besides, the growth sensitivity score in assay [2] (setting [4]) is 0.94 (inactive); in assay [3] (setting [4]), 1.44 (inactive).
For `COc1cc(N)c(Cl)cc1C(=O)NC1CN2CCC1CC2` (configuration not stated) [Zacopride], in that order: 2.91 (inactive), -2.46 and -1.3 (inactive).
With `c1ccc(Cn2ccnc2)cc1` [1-Benzylimidazole], the “CDA2-GFP sporulation assay sensitivity score” value in assay [1] (setting [4]) is 2.48 (inactive). The growth sensitivity score is -1.25 (inactive) in assay [2] (setting [4]) and -1.22 (inactive) in assay [3] (setting [4]).
For `CN1C(=O)CN=C(c2ccccc2)c2cc([N+](=O)[O-])ccc21` [Nimetazepam], in that order: -0.53 (inactive), 0.79 (inactive) and -0.45 (inactive).
Take `CCOC(=O)c1cncn1[C@H](C)c1ccccc1` [Etomidate]: the “CDA2-GFP sporulation assay sensitivity score” value in assay [1] (setting [6]) was 6.33 (active). The growth sensitivity score in assay [2] (setting [6]) is 7.78 (active); in assay [3] (setting [6]), 2.21 (active).
For `CC(=O)O[C@H]1C[C@@H]2CC[C@@H]3[C@H](CC[C@@]4(C)[C@H]3C[C@H]([N+]3(C)CCCCC3)[C@@H]4OC(C)=O)[C@@]2(C)C[C@@H]1[N+]1(C)CCCCC1` [Pancuronium], the “CDA2-GFP sporulation assay sensitivity score” value in assay [1] (setting [7]) is 2.51 (inactive). In addition, the growth sensitivity score in assay [2] (setting [7]) was -8.57; in assay [3] (setting [7]), -0.39 (inactive).
Take `C=C1C[C@@H]2[C@H](CC[C@]3(C)C(=O)CC[C@@H]23)[C@@]2(C)C=CC(=O)C=C12` [Exemestane]: the “CDA2-GFP sporulation assay sensitivity score” value in assay [1] (setting [4]) was 7.73 (active). Moreover, the growth sensitivity score in assay [2] (setting [4]) was 4.58 (active); in assay [3] (setting [4]), 0.77 (inactive).
Regarding `COc1ccc(C(CN(C)C)C2(O)CCCCC2)cc1` (configuration not stated) [Venlafaxine hydrochloride], in assay [1] (setting [8]), the “CDA2-GFP sporulation assay sensitivity score” value was -0.02 (inactive). Moreover, the values for the growth sensitivity score in assay [2] (setting [8]) and in assay [3] (setting [8]) were -1.06 (inactive) and -0.63 (inactive), respectively.
Take `CN1CC[C@]23CCCC[C@H]2[C@H]1Cc1ccc(O)cc13` [Levorphanol tartrate]: the “CDA2-GFP sporulation assay sensitivity score” value in assay [1] (setting [9]) was -2.67 (inactive). In addition, the figures for the growth sensitivity score in assay [2] (setting [9]) and in assay [3] (setting [9]) were -1.11 (inactive) and -0.24 (inactive), respectively.
Consider `C[C@]12C/C(=C/O)C(=O)C[C@@H]1CC[C@@H]1[C@@H]2CC[C@@]2(C)[C@H]1CC[C@]2(C)O` [Oxymetholone], for which the “CDA2-GFP sporulation assay sensitivity score” value in assay [1] (setting [6]) was 1.28 (inactive). For the same molecule, the growth sensitivity score in assay [3] (setting [6]) is 9.13 (active).
For `COC(=O)N1CCN(C(=O)Cc2ccc(Cl)c(Cl)c2)C(CN2CCCC2)C1` (configuration not stated), the “CDA2-GFP sporulation assay sensitivity score” value in assay [1] (setting [4]) is 3.34 (inactive). The growth sensitivity score in assay [2] (setting [4]) was -1.16 (inactive); in assay [3] (setting [4]), -1.35 (inactive).
